Data: ChEMBL document CHEMBL3988442, “University of Dundee, Small-Polar-MMV Screening Library” (2021)
For some assays here: Entries with a potency or affinity are not part of this list.

How the values were obtained:
Design in all cases: scale not given: direction of the effect not stated beside the values
[1] = target: Protein translocase subunit SecA (Escherichia coli (strain K12)) (UniProt P10408); assay: Assay to Identify E. coli SecA ATPase Inhibitors; assay type: functional; conditions: 30 µM
Sequence of Protein translocase subunit SecA (Escherichia coli (strain K12)) (P10408 whole entry): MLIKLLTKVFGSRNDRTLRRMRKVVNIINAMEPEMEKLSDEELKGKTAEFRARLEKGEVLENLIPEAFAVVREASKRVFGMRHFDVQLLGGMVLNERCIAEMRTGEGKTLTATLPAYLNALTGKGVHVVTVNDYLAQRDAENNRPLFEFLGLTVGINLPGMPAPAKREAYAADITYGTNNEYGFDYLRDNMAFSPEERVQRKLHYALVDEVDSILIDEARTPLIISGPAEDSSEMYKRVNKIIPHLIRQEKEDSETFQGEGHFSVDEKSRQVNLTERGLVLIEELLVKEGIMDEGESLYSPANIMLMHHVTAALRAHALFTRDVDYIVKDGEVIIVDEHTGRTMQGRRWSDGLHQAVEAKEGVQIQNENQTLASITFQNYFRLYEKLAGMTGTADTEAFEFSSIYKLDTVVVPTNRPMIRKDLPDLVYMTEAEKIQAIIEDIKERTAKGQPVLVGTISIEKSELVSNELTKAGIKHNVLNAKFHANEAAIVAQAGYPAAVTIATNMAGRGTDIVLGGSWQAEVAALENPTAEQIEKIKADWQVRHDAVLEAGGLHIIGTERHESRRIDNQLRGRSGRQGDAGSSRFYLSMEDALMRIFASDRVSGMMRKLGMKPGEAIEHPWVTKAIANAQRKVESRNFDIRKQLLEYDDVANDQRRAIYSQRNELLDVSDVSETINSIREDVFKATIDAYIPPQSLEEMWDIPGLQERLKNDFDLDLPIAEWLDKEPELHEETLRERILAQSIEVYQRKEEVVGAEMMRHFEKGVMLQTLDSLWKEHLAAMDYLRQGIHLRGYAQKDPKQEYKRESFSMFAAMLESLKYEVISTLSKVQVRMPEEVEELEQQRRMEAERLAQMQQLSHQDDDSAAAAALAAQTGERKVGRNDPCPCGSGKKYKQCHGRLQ

[2] = target: T1, Ubiquitin-activating enzyme e1, putative (Leishmania donovani (strain BPK282A1)) (UniProt E9BSI1); assay: Leishmania donovani Ubiquitin Activating Enzyme (LdE1); assay type: functional; conditions: 30 µM
T1 sequence (whole entry): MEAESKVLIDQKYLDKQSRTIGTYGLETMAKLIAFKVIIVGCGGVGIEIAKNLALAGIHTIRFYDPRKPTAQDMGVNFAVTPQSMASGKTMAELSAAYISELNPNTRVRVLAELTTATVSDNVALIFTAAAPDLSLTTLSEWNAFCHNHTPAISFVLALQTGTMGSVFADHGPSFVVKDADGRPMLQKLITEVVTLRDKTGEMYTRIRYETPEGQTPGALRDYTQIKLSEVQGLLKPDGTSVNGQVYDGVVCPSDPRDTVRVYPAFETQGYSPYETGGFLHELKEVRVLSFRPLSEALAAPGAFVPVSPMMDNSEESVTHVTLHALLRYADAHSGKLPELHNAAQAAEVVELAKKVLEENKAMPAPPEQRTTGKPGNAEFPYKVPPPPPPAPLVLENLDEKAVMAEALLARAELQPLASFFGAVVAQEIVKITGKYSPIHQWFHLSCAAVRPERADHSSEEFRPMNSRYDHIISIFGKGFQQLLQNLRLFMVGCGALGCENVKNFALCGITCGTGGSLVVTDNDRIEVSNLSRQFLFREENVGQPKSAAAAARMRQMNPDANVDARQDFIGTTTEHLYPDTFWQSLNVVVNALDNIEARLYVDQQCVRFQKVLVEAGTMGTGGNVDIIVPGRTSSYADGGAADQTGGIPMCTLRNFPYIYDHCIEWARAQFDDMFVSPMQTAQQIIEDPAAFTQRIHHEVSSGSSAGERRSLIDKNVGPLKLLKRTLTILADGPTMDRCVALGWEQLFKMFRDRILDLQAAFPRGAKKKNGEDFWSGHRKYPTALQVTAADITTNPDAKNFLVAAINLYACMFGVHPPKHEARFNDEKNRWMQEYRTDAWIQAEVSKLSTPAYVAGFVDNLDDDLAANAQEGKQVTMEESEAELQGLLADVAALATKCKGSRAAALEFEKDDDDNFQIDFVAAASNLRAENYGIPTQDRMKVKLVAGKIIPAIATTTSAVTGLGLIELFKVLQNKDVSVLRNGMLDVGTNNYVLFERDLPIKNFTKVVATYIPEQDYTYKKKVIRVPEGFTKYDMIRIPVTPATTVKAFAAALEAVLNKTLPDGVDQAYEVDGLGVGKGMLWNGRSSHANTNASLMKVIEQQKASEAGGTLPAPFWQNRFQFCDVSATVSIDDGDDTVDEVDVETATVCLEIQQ

[3] = target: Sialic acid-binding Ig-like lectin 9 (Homo sapiens) (UniProt Q9Y336); assay: Hs-Siglec9 ALPHAscreen SOP 20170721; conditions: 10 µM
Sequence of Sialic acid-binding Ig-like lectin 9 (Homo sapiens) (Q9Y336 whole entry): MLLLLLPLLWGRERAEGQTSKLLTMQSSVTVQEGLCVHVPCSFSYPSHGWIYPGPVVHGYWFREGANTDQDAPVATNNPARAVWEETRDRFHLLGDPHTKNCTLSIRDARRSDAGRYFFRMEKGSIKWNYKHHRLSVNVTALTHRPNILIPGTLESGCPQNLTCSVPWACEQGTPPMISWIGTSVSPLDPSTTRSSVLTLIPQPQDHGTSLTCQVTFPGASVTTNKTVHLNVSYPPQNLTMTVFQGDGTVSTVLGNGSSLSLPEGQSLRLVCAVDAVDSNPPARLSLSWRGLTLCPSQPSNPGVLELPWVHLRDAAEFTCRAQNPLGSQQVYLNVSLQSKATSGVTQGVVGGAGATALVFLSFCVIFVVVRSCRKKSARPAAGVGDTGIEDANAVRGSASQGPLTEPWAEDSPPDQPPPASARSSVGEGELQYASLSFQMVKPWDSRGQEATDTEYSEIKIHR

[4] = test system: Trypanosoma cruzi; assay: Trypanosoma cruzi phosphomannomutase and mannose-1-phosphate guanylyltransferase assay; assay type: functional; conditions: 10 µM
[5] = target: T2, Arginase-2, mitochondrial (Homo sapiens) (UniProt P78540); assay: in vitro enzyme assay to detect the production of urea directly proportional to the activity of Arginase II; assay type: functional; conditions: 33.3 µM; further: in the data most compounds retested in dose-response had high values
T2 sequence (whole entry): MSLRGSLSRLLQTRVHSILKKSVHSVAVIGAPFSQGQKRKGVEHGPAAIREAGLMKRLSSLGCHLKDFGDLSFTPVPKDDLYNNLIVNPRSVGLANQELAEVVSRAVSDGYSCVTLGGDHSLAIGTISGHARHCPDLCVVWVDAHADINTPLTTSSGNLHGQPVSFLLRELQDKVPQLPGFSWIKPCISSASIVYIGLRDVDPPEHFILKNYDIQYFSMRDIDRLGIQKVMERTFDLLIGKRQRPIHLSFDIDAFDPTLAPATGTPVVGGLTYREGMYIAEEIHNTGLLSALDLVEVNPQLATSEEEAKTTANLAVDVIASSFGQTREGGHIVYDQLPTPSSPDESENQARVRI

[6] = target: T3, Proteasome subunit beta (Trypanosoma cruzi) (UniProt O96673); assay: Trypanosoma cruzi proteasome chymotrypsin-like activity (TcProtChymo) assay.; further: in the data most compounds retested in dose-response had high values; assay type: functional; conditions: 9.37 µM
T3 sequence (whole entry): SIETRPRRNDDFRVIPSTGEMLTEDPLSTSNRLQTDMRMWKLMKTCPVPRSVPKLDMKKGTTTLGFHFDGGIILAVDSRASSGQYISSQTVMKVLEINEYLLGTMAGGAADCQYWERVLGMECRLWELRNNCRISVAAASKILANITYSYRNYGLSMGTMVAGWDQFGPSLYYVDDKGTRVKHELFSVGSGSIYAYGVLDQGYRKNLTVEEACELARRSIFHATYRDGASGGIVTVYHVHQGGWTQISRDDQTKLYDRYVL

[7] = organism: Homo sapiens; assay: To identify inhibition of the IFN signalling (Jak-Stat) pathway via expression of an eGFP reporter gene under the control of an IFN-stimulated response element (ISRE) containing MxA promoter.; assay type: functional; conditions: 30 µM
[8] = target: T4, Tyrosyl-tRNA synthetase, putative (Trypanosoma cruzi (strain CL Brener)) (UniProt Q4DSP6); assay: Trypanosoma cruzi tyrosyl tRNA synthetase (TcYRS) _High Tyrosine SOP; assay type: functional; conditions: 30 µM; further: in the data most compounds retested in dose-response had high values
T4 sequence (whole entry): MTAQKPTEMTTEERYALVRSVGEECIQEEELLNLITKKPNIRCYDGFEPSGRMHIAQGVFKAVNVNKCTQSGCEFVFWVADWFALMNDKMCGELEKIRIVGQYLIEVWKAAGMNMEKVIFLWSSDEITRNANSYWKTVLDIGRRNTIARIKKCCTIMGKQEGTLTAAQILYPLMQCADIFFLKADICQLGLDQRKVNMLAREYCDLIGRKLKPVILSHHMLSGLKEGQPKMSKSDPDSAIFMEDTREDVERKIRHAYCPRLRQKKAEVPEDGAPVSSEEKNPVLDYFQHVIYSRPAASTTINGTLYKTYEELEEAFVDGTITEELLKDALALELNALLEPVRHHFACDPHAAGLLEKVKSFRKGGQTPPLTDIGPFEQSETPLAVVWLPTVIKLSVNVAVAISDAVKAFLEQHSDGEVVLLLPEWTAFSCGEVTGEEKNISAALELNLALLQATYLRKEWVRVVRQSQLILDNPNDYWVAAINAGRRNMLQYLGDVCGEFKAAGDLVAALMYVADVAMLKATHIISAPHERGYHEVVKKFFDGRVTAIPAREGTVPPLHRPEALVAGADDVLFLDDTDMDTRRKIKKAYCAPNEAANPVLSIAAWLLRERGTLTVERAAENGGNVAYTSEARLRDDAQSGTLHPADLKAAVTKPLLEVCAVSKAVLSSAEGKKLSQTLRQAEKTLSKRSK

[9] = target: T4, Tyrosyl-tRNA synthetase, putative (Trypanosoma cruzi (strain CL Brener)); assay: Trypanosoma cruzi tyrosyl tRNA synthetase (TcYRS) SOP; assay type: functional; conditions: 30 µM
[10] = target: Chromo domain-containing protein 1 (Saccharomyces cerevisiae (strain ATCC 204508 / S288c) (Baker's yeast)) (UniProt P32657); assay: ScCHD-1 Enzyme Inhibition Assay; assay type: functional; conditions: 30 µM; further: in the data most compounds retested in dose-response had high values
Sequence of Chromo domain-containing protein 1 (Saccharomyces cerevisiae (strain ATCC 204508 / S288c) (Baker's yeast)) (P32657 whole entry, the tested form may be a part): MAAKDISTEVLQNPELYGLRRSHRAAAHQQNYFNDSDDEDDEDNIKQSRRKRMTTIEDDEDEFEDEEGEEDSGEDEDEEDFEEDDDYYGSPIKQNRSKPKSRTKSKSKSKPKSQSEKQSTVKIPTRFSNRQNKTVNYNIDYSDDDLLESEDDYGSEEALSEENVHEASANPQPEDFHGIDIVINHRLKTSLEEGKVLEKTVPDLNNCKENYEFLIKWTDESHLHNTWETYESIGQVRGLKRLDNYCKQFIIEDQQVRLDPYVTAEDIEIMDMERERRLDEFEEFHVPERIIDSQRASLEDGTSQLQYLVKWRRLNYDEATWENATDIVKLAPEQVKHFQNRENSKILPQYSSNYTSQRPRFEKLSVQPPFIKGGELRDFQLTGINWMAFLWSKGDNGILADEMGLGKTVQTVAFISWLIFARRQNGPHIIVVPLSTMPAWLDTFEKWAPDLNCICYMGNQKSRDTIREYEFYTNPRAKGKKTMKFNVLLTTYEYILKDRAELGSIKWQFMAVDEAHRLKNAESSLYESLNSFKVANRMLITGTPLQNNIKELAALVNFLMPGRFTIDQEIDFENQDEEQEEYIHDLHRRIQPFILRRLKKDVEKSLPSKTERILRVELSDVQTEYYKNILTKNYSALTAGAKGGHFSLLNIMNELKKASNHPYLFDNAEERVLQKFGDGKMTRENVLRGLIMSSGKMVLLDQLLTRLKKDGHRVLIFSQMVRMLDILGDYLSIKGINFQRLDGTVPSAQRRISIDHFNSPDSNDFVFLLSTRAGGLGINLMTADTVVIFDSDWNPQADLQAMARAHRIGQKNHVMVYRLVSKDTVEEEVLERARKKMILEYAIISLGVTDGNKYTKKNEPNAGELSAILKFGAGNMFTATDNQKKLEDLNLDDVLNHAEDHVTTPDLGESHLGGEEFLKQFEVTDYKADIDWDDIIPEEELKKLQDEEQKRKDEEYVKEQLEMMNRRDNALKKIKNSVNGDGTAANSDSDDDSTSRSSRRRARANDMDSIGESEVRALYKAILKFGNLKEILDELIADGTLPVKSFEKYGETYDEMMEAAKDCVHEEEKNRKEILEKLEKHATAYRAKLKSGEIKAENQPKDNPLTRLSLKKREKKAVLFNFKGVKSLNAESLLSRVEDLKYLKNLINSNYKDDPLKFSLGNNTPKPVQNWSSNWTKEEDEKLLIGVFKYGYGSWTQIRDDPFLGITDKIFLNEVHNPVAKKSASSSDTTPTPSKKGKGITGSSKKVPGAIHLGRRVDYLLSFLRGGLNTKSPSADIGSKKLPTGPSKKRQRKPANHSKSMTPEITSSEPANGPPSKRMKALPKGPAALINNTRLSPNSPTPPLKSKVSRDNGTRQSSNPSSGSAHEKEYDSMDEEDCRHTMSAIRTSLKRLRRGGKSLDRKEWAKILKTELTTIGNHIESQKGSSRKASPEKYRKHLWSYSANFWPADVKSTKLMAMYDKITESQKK

In the case of `Cc1cc(NCc2cc3n(n2)CCCN(S(C)(=O)=O)C3)ncn1`, the Percent Effect [1] is reported as -8.82%, the Percent Effect [2] is reported as 2.7% and the Percent Effect [3] is reported as 4.07%. For the same compound, the Percent Effect [4] was 3.59%, the Percent Effect [5] was 5.94% and the Percent Effect [6] was 4.97%. For the same compound, the Percent Effect [7] was 0.911%, the Percent Effect [8] was 3.72% and the Percent Effect [9] was 12.2%. It also gave a Percent Effect [10] of 0.638%.

Work on `NC(=O)CN1CCC(NC(=O)Nc2nccs2)CC1` yielded a Percent Effect [1] of -1.25%, a Percent Effect [2] of 15.4% and a Percent Effect [3] of -19.1%. For the same compound, the Percent Effect [4] was 9.11%, the Percent Effect [5] was -0.82% and the Percent Effect [6] was 13.1%. The Percent Effect [7] was 5.92%, the Percent Effect [8] was 1.44% and the Percent Effect [9] was 20.5%. For the same compound, the Percent Effect [10] was -8.95%.

`Cc1nc(-c2ccccc2F)sc1C(=O)N1CCN(C)CC1` gave a Percent Effect [1] of -7.34%, a Percent Effect [2] of 2.7% and a Percent Effect [3] of 4.45%. The Percent Effect [4] was -0.679%, the Percent Effect [5] was -3.85% and the Percent Effect [6] was 18.5%. It also gave a Percent Effect [7] of 4.62%, a Percent Effect [8] of 3.72% and a Percent Effect [9] of 12.2%. For the same compound, the Percent Effect [10] was -3.18%.

`Cc1c(F)cccc1CN1CCn2nc(CNC(=O)N(C)C)cc2C1` showed a Percent Effect [1] of -5.26%, a Percent Effect [2] of 10.8% and a Percent Effect [3] of 14.7%. For the same compound, the Percent Effect [4] was 9.21%, the Percent Effect [5] was 28.3% and the Percent Effect [6] was 8.05%. The Percent Effect [7] was 4.47%, the Percent Effect [8] was 5.85% and the Percent Effect [9] was 17.1%. For the same compound, the Percent Effect [10] was -7.8%.

`O=C(CSC1CCc2ccccc2NC1=O)NCCO` (stereo not given) was tested, and the Percent Effect [1] was -0.348%, the Percent Effect [2] was 13.5% and the Percent Effect [3] was 0.884%. It also gave a Percent Effect [4] of 1.84%, a Percent Effect [5] of -3.15% and a Percent Effect [6] of 15.6%. For the same compound, the Percent Effect [7] was 25.1%, the Percent Effect [8] was 5.85% and the Percent Effect [9] was 14.6%. The Percent Effect [10] was -1.22%.

`CN(C)c1ccccc1C(=O)N1C[C@@H](CN2CCOCC2)[C@@H](CO)C1` gave a Percent Effect [1] of -7.18%, a Percent Effect [2] of 5.41% and a Percent Effect [3] of 5.57%. It also gave a Percent Effect [4] of 6.69%, a Percent Effect [5] of -0.35% and a Percent Effect [6] of 18.3%. For the same compound, the Percent Effect [7] was 22.3%, the Percent Effect [8] was 7.98% and the Percent Effect [9] was 19.5%. It also gave a Percent Effect [10] of -2.44%.

With `CCN(CC1CCOC1)C(=O)Nc1ccc(-n2cncn2)nc1` (stereo not given) the Percent Effect [1] was -3.32%, the Percent Effect [2] was 5.13% and the Percent Effect [3] was -0.956%. For the same compound, the Percent Effect [4] was -12.7%, the Percent Effect [5] was 0% and the Percent Effect [6] was 9.3%. It also gave a Percent Effect [7] of 5.11%, a Percent Effect [8] of 4.31% and a Percent Effect [9] of 10.8%. The Percent Effect [10] was -5.86%.

Work on `Cc1cc(CN(C)C(=O)c2ccc(F)cc2Br)no1` yielded a Percent Effect [1] of -3.65%, a Percent Effect [2] of 10.3% and a Percent Effect [3] of -16.2%. It also gave a Percent Effect [4] of -5.35%, a Percent Effect [5] of -1.23% and a Percent Effect [6] of 15.3%. The Percent Effect [7] was 28.1%, the Percent Effect [8] was 3.35% and the Percent Effect [9] was 10.8%. It also gave a Percent Effect [10] of -3.45%.

With `Cc1cnn(CC2CCCN2CC(=O)Nc2cc(C)nn2C)c1` (stereo not given) the Percent Effect [1] was -2.33%, the Percent Effect [2] was 5.2% and the Percent Effect [3] was 5.19%. The Percent Effect [4] was 2.8%, the Percent Effect [5] was 1.02% and the Percent Effect [6] was -5.44%. The Percent Effect [7] was 0.341%, the Percent Effect [8] was 4.9% and the Percent Effect [9] was 16.5%. It also gave a Percent Effect [10] of -7.89%.

Work on `O=C(NCCCn1ccnc1)N1CCN(c2cccs2)CC1` yielded a Percent Effect [1] of -5.79%, a Percent Effect [2] of -10.4% and a Percent Effect [3] of 7.23%. For the same compound, the Percent Effect [4] was 2.42%, the Percent Effect [5] was -9.22% and the Percent Effect [6] was 12.8%. For the same compound, the Percent Effect [7] was -11.9%, the Percent Effect [8] was 28.4% and the Percent Effect [9] was 11.8%. The Percent Effect [10] was 0.725%.

In the case of `CCc1nc(CN(C)C2CCN(CCS(C)(=O)=O)C2)no1` (stereo not given), the Percent Effect [1] is reported as -1.27%, the Percent Effect [2] is reported as 18.7% and the Percent Effect [3] is reported as -4.89%. The Percent Effect [4] was 0%, the Percent Effect [5] was -1.77% and the Percent Effect [6] was 16.9%. For the same compound, the Percent Effect [7] was 4.92%, the Percent Effect [8] was 5.79% and the Percent Effect [9] was 17.9%. For the same compound, the Percent Effect [10] was -5.25%.
